AHR activator – activators of human aryl hydrocarbon receptor. 320,000 compounds, 2.5% hits. AHR-responsive luciferase reporter cells, luminescence. P35869. activation, % at 5 µM; in the data active means activation above about 47%
Target sequence (P35869 whole entry, looked up): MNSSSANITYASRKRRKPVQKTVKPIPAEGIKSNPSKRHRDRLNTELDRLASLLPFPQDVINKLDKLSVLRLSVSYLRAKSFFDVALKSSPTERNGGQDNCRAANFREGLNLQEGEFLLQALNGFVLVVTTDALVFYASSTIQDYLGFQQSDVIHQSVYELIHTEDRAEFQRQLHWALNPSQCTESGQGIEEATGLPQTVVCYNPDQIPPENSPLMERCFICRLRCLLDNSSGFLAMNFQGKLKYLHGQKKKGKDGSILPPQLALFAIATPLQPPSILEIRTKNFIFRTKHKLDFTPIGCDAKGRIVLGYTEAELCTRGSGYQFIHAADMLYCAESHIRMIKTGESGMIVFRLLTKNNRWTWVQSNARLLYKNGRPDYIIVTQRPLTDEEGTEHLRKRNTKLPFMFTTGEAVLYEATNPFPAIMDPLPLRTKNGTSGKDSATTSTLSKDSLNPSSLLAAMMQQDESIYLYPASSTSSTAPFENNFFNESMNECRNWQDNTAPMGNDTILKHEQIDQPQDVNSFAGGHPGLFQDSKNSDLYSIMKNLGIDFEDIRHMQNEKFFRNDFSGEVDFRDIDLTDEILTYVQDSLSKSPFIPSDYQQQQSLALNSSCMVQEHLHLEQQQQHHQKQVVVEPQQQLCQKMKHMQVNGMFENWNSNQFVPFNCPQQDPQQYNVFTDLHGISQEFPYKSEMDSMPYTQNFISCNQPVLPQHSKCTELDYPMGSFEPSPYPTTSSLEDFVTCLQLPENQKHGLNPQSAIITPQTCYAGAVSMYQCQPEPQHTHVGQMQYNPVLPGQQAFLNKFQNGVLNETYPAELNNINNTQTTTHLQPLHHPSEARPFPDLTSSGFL
HSF-1 act – increases HSF-1 driven luciferase reporter signal | 300,000 compounds, 1.7% hits | activation, % at 9 µM | NIH3T3-HGL HSF-1 luciferase reporter, MG132, 8 h; 100% = twice DMSO control signal | AID 504408;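 active means mean replicate activation of at least 50% with a set share of replicates each reaching 50%; inconclusive means only one of those two conditions met; inactive means mean below 50% and too few replicates reaching it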
FXN GAA850 act – increases GAA850 frataxin promoter reporter activity. HEK293 lucGAA850 FXN promoter luciferase reporter, 24 h; percent of 10 µM SAHA response. activation, % at 6 µM. 360,000 compounds, 0.56% hits. AID 540364;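 active means activation above the average of all compounds screened plus 3 SD, cutoff fixed separately per campaign, cut at about 7.5% in these data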
HSF1 inh – HSF1 inhibition. activity change, negative = inhibition, % at 7.5 µM (by protocol). NIH3T3-HGL HSE-luciferase, MG132-induced, luminescence 8 h; active compounds read low. 300,000 compounds, 0.77% hits;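 active means more than half of replicate wells show activity change below -50%, luminescence cut by over half; inconclusive means some wells, but at most half, below -50%; inactive means no replicate well below -50%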;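 further: luciferase reports HSF-1 transcriptional activity via heat shock element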
Each line names hits and unclear results; the compound was inactive in the other large screens. Compounds with a hit are over-represented: about 4.6% of the library has one in this group of screens.

Cc1cc(NC(=O)CSc2nnc(-c3ccc(Br)o3)n2Cc2ccccc2)no1	none
Brc1ccc(OCc2cn3ccccc3n2)cc1	HSF-1 act 83.1
CCOC(=O)c1[nH]c2ccc(F)cc2c1NC(=O)c1ccccc1C(=O)O	none (no result: AHR activator)
O=C(CSc1nc2ccccc2s1)Nc1ccc(Cl)c(S(=O)(=O)N2CCOCC2)c1	none
CCCn1c(O)c(C=Nc2ccccc2)sc1=S	none
COc1ccc(/C=C/C(=O)c2cc(Cl)ccc2O)c(OC)c1	HSF-1 act 64.4
CN1CCN(c2ccc(NC(=O)c3ccc(-c4ccccc4F)o3)cc2)CC1	AHR activator 64 (no result: HSF-1 act, HSF1 inh)
COc1cc(C(=O)Nc2nc3ccc(S(C)(=O)=O)cc3s2)cc(OC)c1C	none
CCOC(=O)c1cnc2c(-c3ccccc3)cnn2c1C	none
Cc1cc(C)c2c(c1)/C(=N/NS(=O)(=O)c1ccc(Br)cc1)CCC2	HSF1 inh -54.3
Cc1ccc(-n2c(=S)[nH]c3c(oc4ccccc43)c2=O)cc1C	none
COc1ccc(NC(=O)C[C@H]2C(=O)N(c3ccccc3)C[C@@H]2Cc2ccccc2)cc1	none (no result: AHR activator, HSF-1 act, HSF1 inh)
Cc1cc(NCCCn2ccnc2)n2nc(C)c(-c3ccccc3)c2n1	AHR activator 112
Cc1cc(-c2ccccc2)nc(N/N=C/c2ccccc2F)n1	AHR activator 68
O=C(Nc1ccccc1)c1nc2ccccc2s1	HSF-1 act 58.6
CCc1cc2c(=O)n(-c3ccccc3)c(SCC(N)=O)nc2s1	none
O=C(C1=NN[C@@H]2C(=O)N(c3ccccc3C(F)(F)F)C(=O)[C@H]12)C(c1ccccc1)c1ccccc1	none
CCCCc1nc2ccccc2c(NC(=O)CN2CCCC2)c1CCC	none
Cc1cc(NC(C)c2ccccc2)n2ncc(-c3ccccc3)c2n1 (stereo unspecified)	none
O=C1CCC2S/C(=C/Nc3ccc(C(F)(F)F)cc3)C(=O)N12 (stereo unspecified)	HSF1 inh -65
CC(C)(C)N1C(=O)c2ccc(C(=O)Nc3ccc(C(=O)O)cc3)cc2C1=O	none
O=C(/C=C/c1ccco1)NC(=S)Nc1ccccn1	AHR activator 66, HSF-1 act 58
Cc1ccc(CSc2nnc(-c3cccc4ccccc34)o2)cc1	none (no result: HSF-1 act, HSF1 inh)
C/C=C/c1c(F)c(F)c(Oc2ccc(C(=O)O)cc2)c(F)c1F	HSF-1 act 125
CC(=O)NC(c1ccc(C)cc1)c1cc(Cl)c2cccnc2c1O (stereo unspecified)	HSF1 inh -83 (no result: AHR activator)
CC(Sc1ncnc2c1cnn2-c1ccccc1)C(=O)NCC1CCCO1 (stereo unspecified)	none
COc1cccc(-c2nnc(SCc3nc4ccccc4s3)n2C)c1	HSF-1 act 64
COCCNC(=O)Nc1ccc2c(c1)N(C)C(=O)CS2	none
O=C(/C=C/c1cccc([N+](=O)[O-])c1)NC(=S)Nc1ccc(CN2CCOCC2)cc1	HSF-1 act 136
Cc1[nH]c2ccccc2c1/C=N/NC(=O)c1ccccc1	AHR activator 68
O=C(c1ccccc1[N+](=O)[O-])n1cnc2ccccc21	none
O=C(Nc1nnc(-c2ccccc2Cl)s1)C1CCN(S(=O)(=O)c2ccc(Cl)cc2)CC1	HSF-1 act 56
CN(C)CC(CCC(CN(C)C)C(=O)c1ccccc1)C(=O)c1ccccc1 (stereo unspecified)	HSF1 inh -69 (no result: AHR activator)
Cc1[nH]c2ccccc2c1/C=N/NC(=O)c1cc(C(C)(C)C)[nH]n1	none
Cc1ccc([N+](=O)[O-])c(OCCCN2CCC(Cc3ccccc3)CC2)c1	HSF1 inh -60
O=[N+]([O-])c1ccc(Cl)c(/C=N/n2c(-c3ccncc3)n[nH]c2=S)c1	HSF-1 act 242.8
O=C(Nc1nnc(-c2cccnc2)s1)c1cccs1	none
O=C(CSc1n[nH]c(-c2ccccc2)n1)Nc1ccc(Br)cn1	none
COCCNc1nc(Oc2cccc(NC(C)=O)c2)c2sc(-c3ccccc3)cc2n1	none (no result: AHR activator, HSF-1 act, HSF1 inh)
O=C(CN1c2cccc3cccc(c23)S1(=O)=O)NCCc1ccccc1	none (no result: HSF-1 act, HSF1 inh)
CNC(=S)N/N=C/c1c(C)cccc1Cl	none
CCOc1ccc(/C=N/NC(=O)C(C)N(c2ccc(OC)cc2)S(C)(=O)=O)cc1 (stereo unspecified)	HSF-1 act 64.2
O=C(CSc1ccc2nnc(-c3ccccc3)n2n1)NCc1ccc2c(c1)OCO2	AHR activator 56
CCCCN(CC)CCCNC(=O)c1cc2c(-c3ccc(OC)c(OC)c3)nn(C)c2s1	none
C=CCn1c(SCC(=O)NC2CCCC2)nc2scc(-c3ccco3)c2c1=O	HSF-1 act 61
Cc1cccc(N2C(=N)SCC2=O)c1C	HSF-1 act 77
CN(NC1OC(=O)c2ccccc21)c1ccc(C(F)(F)F)cc1[N+](=O)[O-] (stereo unspecified)	HSF1 inh -59
COc1cc(NC(=O)c2ccccc2F)c(OC)cc1NC(=O)CN1CCOCC1	AHR activator 51
COc1ccc2nc(N=Nc3ccc(O)c4ccccc34)sc2c1	AHR activator 73.0
COc1ccc(C(=O)/C=C2\NCC3c4ccccc4CCN3C2=O)cc1 (stereo unspecified)	AHR activator 89
Cc1ccc(NC(=O)Cc2ccc(-c3ccccc3)cc2)nc1	none
c1ccc(-c2cc(CSc3nc4ccccc4[nH]3)on2)cc1	HSF-1 act 61
O=c1c2cc(N3CCOCC3)ccc2[nH]c(=S)n1Cc1ccccn1	HSF-1 act 66.9
COc1ccc(C(=O)NNC(=O)c2ccc3ccccc3c2)cc1	none (no result: AHR activator, HSF-1 act, HSF1 inh)
CCOc1ccc(CC2S/C(=N/N=C/c3ccco3)NC2=O)cc1 (stereo unspecified)	none
CCSc1nnc(NC(=O)/C=C/c2ccco2)s1	AHR activator 60
CCOc1ncccc1C(=O)Nc1cc(S(=O)(=O)N2CCCCC2)ccc1OC	none (no result: HSF-1 act, HSF1 inh)
COc1cc2c(cc1OC)C(c1ccc(-c3ccc(Cl)c(Cl)c3)o1)=NCC2	AHR activator 63
Cc1cccc(NC(=O)Cc2ccc(NC3=NC4CS(=O)(=O)CC4S3)cc2)c1 (stereo unspecified)	none
CCCn1c(SCC(=O)NCc2ccco2)nnc1C(C)C	none
COc1ccc(C(C[N+](=O)[O-])c2c(C)[nH]c3ccccc23)cc1OC (stereo unspecified)	AHR activator 60
Cc1ccc(N=Nc2c(C)[nH]n(C(N)=S)c2=O)cc1C	AHR activator 51
O=c1cc(-c2ccc(Cl)cc2)[nH][nH]1	none
CC(C)(C)c1ccc(N2C(=O)Cc3c2nc(N)c(C#N)c3N)cc1	AHR activator 76
CCCCCCCC1=CC2=CC(=O)C(C)(OC(C)=O)C(=O)C2=CN1CCc1ccccc1 (stereo unspecified)	none (no result: FXN GAA850 act)
O=C(Nc1nc(-c2cc(F)ccc2F)cs1)c1cccc(N2C(=O)CCC2=O)c1	none
Cc1ccc(NC(=O)CNc2cc(S(=O)(=O)N3CCOCC3)ccc2N2CCOCC2)cc1S(=O)(=O)N(C)C	none (no result: HSF-1 act, HSF1 inh)
O=C(N1CCCCC1)N1CCN(S(=O)(=O)c2ccccc2)CC1	HSF1 inh -70.9
N#Cc1ccc(OCC(=O)n2cc(C(=O)c3cc(Cl)cc(Cl)c3O)cn2)cc1	AHR activator 70 (no result: FXN GAA850 act)
CCc1ccc(CN(C)CC(=O)Nc2ccc3c(c2)CCC3)cc1	none
O=C(NCCS(=O)(=O)N1CCCCC1)c1ccccc1	none
Cc1cccc2c(C(=O)N3CCCCC3)cc(-c3ccccc3)nc12	none
CCOc1ccc(NC(=O)CCN2C(=O)CSc3ccccc32)cc1	none (no result: HSF-1 act, HSF1 inh)

Screening results deposited in PubChem BioAssay by several laboratories.
